Some test systems named below: SK-MEL-2 melanoma; EKVX NSCLC; SN12C renal; UO-31 renal; TK-10 renal; ACHN renal; CAKI-1 renal; A498 renal; CCRF-CEM leukemia; MOLT-4 leukemia; SR leukemia; RPMI-8226 leukemia; OVCAR-8 ovarian; OVCAR-5 ovarian; OVCAR-4 ovarian; IGROV1 ovarian; OVCAR-3 ovarian; HS 578T breast; NCI/ADR-RES ovarian; SK-OV-3 ovarian.
Assay in all cases: NCI-60 one-dose screen, 48 h (100 = growth as untreated, 0 = no growth, -100 = all killed)
What all share (conditions): 10 µM unless noted

This note sets out measurements from PubChem BioAssay (NCI).

The panel holds about 83,000 compounds, 20% with a hit somewhere; the sample as a whole holds those more often.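 Growth was measured after 48 h exposure to one concentration of compound in 96-well plates. Values under 10 count as active.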 A number with no mark means an inactive call. The source made the active and inactive calls.

For the compound `COc1ccc(C2=NN(C=O)C(c3ccc(Oc4nc5c(c(=O)n(C)c(=O)n5C)n4C)c(OC)c3)C2)cc1` (stereo not drawn), the growth in the assay with SK-MEL-2 melanoma was 100%; in the assay on EKVX NSCLC, 91.8%; in the assay on SN12C renal it was 53.8%; in the assay with UO-31 renal, 74%; in the assay with TK-10 renal, 104%; in the assay with ACHN renal it was 84.8%. Besides, the growth with CAKI-1 renal was 75.2%; with A498 renal, 85.5%; in the assay on CCRF-CEM leukemia it was 80.5%; in the assay on MOLT-4 leukemia it was 66.7%; with SR leukemia it was 83.9%; with RPMI-8226 leukemia, 79.6%. Also, the growth with OVCAR-8 ovarian was 85.2%; with OVCAR-5 ovarian, 96.6%; in the assay with OVCAR-4 ovarian, 72.3%; with IGROV1 ovarian, 87.7%; with OVCAR-3 ovarian it was 101%; with HS 578T breast, 89.6%. For the same compound, in the assay with NCI/ADR-RES ovarian, the growth is 63.4%.

As to `Cc1ccc(-c2nc(C#N)c(S(=O)(=O)n3nc(C)cc3N)o2)cc1`, the growth was 98.3% in the assay with SK-MEL-2 melanoma; 121% in the assay with EKVX NSCLC; 90.1% with SN12C renal; 79.8% in the assay on UO-31 renal; -64.9% (active) in the assay with TK-10 renal; -37.8% (active) with ACHN renal. Also, the growth is 82% with CAKI-1 renal; 76.1% with A498 renal; -18.8% (active) in the assay on CCRF-CEM leukemia; -38% (active) in the assay with MOLT-4 leukemia; -25.8% (active) with SR leukemia; 46.5% in the assay with RPMI-8226 leukemia. For the same compound, the growth is 87.2% with OVCAR-8 ovarian; 99.8% in the assay on OVCAR-5 ovarian; 111% in the assay with OVCAR-4 ovarian; 108% in the assay on SK-OV-3 ovarian; 80.8% in the assay on IGROV1 ovarian; 54.3% with OVCAR-3 ovarian. In addition, the growth with NCI/ADR-RES ovarian was 98.5%.

In the case of `Cc1nc2cccc(NCc3ccc(C(=O)NO)cc3)c2c(=O)n1-c1ccccc1`, the growth with SK-MEL-2 melanoma is 61.7%; with EKVX NSCLC it was 61.8%; with SN12C renal it was 63.2%; with UO-31 renal, 17%; in the assay on TK-10 renal it was 15.9%; in the assay on ACHN renal it was 30.5%. Also, the growth with CAKI-1 renal was 28%; in the assay with A498 renal, 41.3%; in the assay on CCRF-CEM leukemia it was 13.4%; in the assay on MOLT-4 leukemia it was 11.5%; with SR leukemia it was 14.8%; with RPMI-8226 leukemia, 18.5%. Also, the growth in the assay with OVCAR-8 ovarian is 3.81% (active); in the assay with OVCAR-5 ovarian it was 40%; with OVCAR-4 ovarian, 62.2%; with SK-OV-3 ovarian it was 4.52% (active); in the assay on IGROV1 ovarian it was 20.4%; with OVCAR-3 ovarian, 43.9%. Further, the growth in the assay on NCI/ADR-RES ovarian is 19.2%.

As to `COc1nc2ccccc2cc1/C=[N+](\[O-])c1ccccc1`, the growth with SK-MEL-2 melanoma was 87.8%; in the assay with EKVX NSCLC, 87%; with SN12C renal, 59.1%; in the assay with UO-31 renal, 43.9%; in the assay with TK-10 renal, 79.6%; with ACHN renal it was 86.1%. The growth in the assay on CAKI-1 renal is 79.8%; with A498 renal, 90.3%; with CCRF-CEM leukemia it was 13.1%; in the assay with MOLT-4 leukemia, 29.5%; in the assay with SR leukemia it was 21.5%; in the assay with RPMI-8226 leukemia it was 14.2%. The growth in the assay with OVCAR-8 ovarian was 37.3%; with OVCAR-5 ovarian it was 97.4%; in the assay on OVCAR-4 ovarian it was 74.3%; in the assay on SK-OV-3 ovarian, 87.3%; in the assay on IGROV1 ovarian, 86.7%; in the assay on OVCAR-3 ovarian it was 86.2%. Moreover, the growth in the assay on NCI/ADR-RES ovarian was 44.9%.

Take `Cc1cc([N+](=O)[O-])ccc1NC(=O)c1ccc2c(c1)nc(-c1ccccc1)n2C1CCCCC1`: the growth was 87.4% in the assay with SK-MEL-2 melanoma; 73% in the assay with EKVX NSCLC; 98.6% with SN12C renal; 62.4% in the assay with UO-31 renal; 84.3% in the assay on TK-10 renal; 89.6% with ACHN renal. In addition, the growth is 70.3% in the assay with CAKI-1 renal; 68.5% in the assay with CCRF-CEM leukemia; 52% with MOLT-4 leukemia; 39.5% with SR leukemia; 76.2% in the assay with RPMI-8226 leukemia; 87.6% with OVCAR-8 ovarian. Besides, the growth in the assay on OVCAR-5 ovarian is 95.5%; in the assay on OVCAR-4 ovarian, 95.2%; with SK-OV-3 ovarian, 100%; with IGROV1 ovarian, 111%; in the assay with OVCAR-3 ovarian, 92.8%; with HS 578T breast it was 88.1%. Also, the growth in the assay with NCI/ADR-RES ovarian was 87.9%.

Turning to `COc1cc(C(=O)/C=C/c2c(-c3cccs3)nc3sc(C)cn23)cc(OC)c1OC`, the growth in the assay with SK-MEL-2 melanoma is 13.1%; with EKVX NSCLC, 13.4%; with SN12C renal it was 29%; in the assay with UO-31 renal, -7.93% (active); with TK-10 renal, 8.26% (active); with ACHN renal, 12.7%. Further, the growth in the assay on CAKI-1 renal is -12.7% (active); in the assay with A498 renal, -15.7% (active); with CCRF-CEM leukemia, 19.5%; in the assay on MOLT-4 leukemia, -2.47% (active); in the assay with SR leukemia, 4.77% (active); in the assay on RPMI-8226 leukemia it was 2.15% (active). The growth in the assay with OVCAR-8 ovarian is 0.3% (active); in the assay on OVCAR-5 ovarian, 56.9%; in the assay on OVCAR-4 ovarian it was 14.3%; in the assay on IGROV1 ovarian it was 9.6% (active); with OVCAR-3 ovarian, -8.57% (active); with HS 578T breast, -16.2% (active). For the same compound, the growth with NCI/ADR-RES ovarian was -35.4% (active).

In the case of `O=c1c(Cc2ccc(F)cc2)cc(-c2ccccc2)nn1C/C(=N/O)c1ccccc1`, the growth in the assay on SK-MEL-2 melanoma is 36.8%; in the assay with EKVX NSCLC it was 29.1%; in the assay on SN12C renal, 17.2%; with UO-31 renal, 30.9%; in the assay with TK-10 renal, 63.5%; with ACHN renal, 40.3%. Also, the growth in the assay with CAKI-1 renal was 47%; in the assay with CCRF-CEM leukemia, 34.6%; in the assay with MOLT-4 leukemia, 16.1%; in the assay with SR leukemia, 30.3%; in the assay on RPMI-8226 leukemia, 25.6%; in the assay with OVCAR-8 ovarian, 43.7%. Moreover, the growth in the assay with OVCAR-5 ovarian was 66.9%; in the assay on OVCAR-4 ovarian it was 41.5%; with SK-OV-3 ovarian, 74.7%; with IGROV1 ovarian, 47.3%; in the assay with OVCAR-3 ovarian, 49.5%; with HS 578T breast, 73.8%. In addition, the growth in the assay on NCI/ADR-RES ovarian is 34.7%.
